# A selection: hits, their analogues and other compounds. The true share with any hit is near 2.8%.
# PglD inh: inhibitors of Campylobacter jejuni PglD acetyltransferase; 360,000 tested, 0.098% active; AID 602405; inhibition, % at 12.5 µM; purified PglD enzyme, DTNB colorimetric CoA detection; in the data active = inhibition above about 16%, passing the limit was not always enough
# PvdQ inh: P. aeruginosa PvdQ acylase inhibition; purified PvdQ acylase, fluorescence plate reader; 340,000 tested, 0.063% active; inhibition, % at 10 µM; AID 488965; in the data active = inhibition above about 30%, passing the limit was not always enough;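 also: 0% = vehicle neutral wells and 100% = reference inhibitor wells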
# dFosB act: mouse delta FosB homodimer activation; 340,000 tested, 0.99% active; activation, % at 25 µM; purified delta FosB, TAMRA-CDK5 oligo fluorescence polarization; percent of positive-control signal above neutral wells;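 active = mean activation above about 17%, with every replicate also reaching it, limit read from the data, passing the limit was not always enough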
# SIRT5 block: inhibitors of human sirtuin-5 desuccinylase. Q9NXA8. Purified SirT5, succinyl-peptide AMC, trypsin-coupled fluorescence. inhibition, % at 15 µM. 330,000 tested, 1.1% active. AID 652115; in the data active = inhibition above about 15%
# Target sequence (Q9NXA8 whole entry, looked up): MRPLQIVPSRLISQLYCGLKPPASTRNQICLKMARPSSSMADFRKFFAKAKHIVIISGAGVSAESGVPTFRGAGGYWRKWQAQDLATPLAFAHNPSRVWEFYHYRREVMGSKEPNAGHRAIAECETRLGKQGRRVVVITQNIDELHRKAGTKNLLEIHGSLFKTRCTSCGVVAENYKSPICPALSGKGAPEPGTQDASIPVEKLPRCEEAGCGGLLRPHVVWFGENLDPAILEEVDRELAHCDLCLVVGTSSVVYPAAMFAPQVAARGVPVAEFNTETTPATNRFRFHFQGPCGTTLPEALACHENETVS
# CDK5 inh: CDK5/p35 (human) kinase inhibition | inhibition, % at 10 µM | 330,000 tested, 0.01% active | Q00535+Q15078 | Recombinant CDK5/p35, ADP-Glo luminescence, 60 min;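 active = highest replicate inhibition of at least 50% and at least 75% of replicates reaching 50%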;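 also: plate controls were DMSO neutral control for no effect and GW8510 at 10 µM for full effect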
# FGF22 binding-1: shifts melting point of recombinant human FGF22; AID 651658; Q9HCT0; activity (Tm shift, normalised), % at 9.99 µM; recombinant FGF22 thermal shift, SYPRO orange fluorescence; percent of sucrose octasulfate shift, DMSO zero; 340,000 tested, 1.5% active;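 active = mean Tm shift, scaled 0 neutral to 100 positive control, at about 1.3% or above, every replicate too, limit read from the data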
# Target sequence (Q9HCT0 whole entry, looked up): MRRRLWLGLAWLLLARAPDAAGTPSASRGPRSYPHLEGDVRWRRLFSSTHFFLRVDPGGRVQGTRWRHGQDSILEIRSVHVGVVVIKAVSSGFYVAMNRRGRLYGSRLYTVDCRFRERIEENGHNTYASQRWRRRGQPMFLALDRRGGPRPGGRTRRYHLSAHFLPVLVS
# FGF22 binding-2: binders of human FGF22 by thermal shift; shares compounds with FGF22 binding-1; recombinant FGF22 thermal shift, SYPRO orange fluorescence; thermal shift activity, °C (ΔTm) at 38 µM; 1,000 tested, 2% active;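 active = fitted rise in melting shift crosses a set limit at or below the top valid dose tested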
# FGF22 TSA: binds human FGF22 shifting its melting temperature. shares compounds with FGF22 binding-1. Thermal shift assay, SYPRO orange, melting temperature shift. Tm shift (activity), % at 38 µM. AID 743017. 50 tested, under 10 active;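 active = compounds whose fitted dose curve of melting temperature shift rises past a set threshold within the tested doses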
# SYPRO no-protein: compound-only SYPRO artifact for FGF22 binders | shares compounds with FGF22 binding-1 | compound-only SYPRO orange thermal shift counter-screen, no protein | AC50, µM (top dose mostly 38 µM) | 1,000 tested, 2% active;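 active = rising signal whose fitted curve reaches the 0.54 level within the top valid dose, showing a melting point, actives reach about 13 µM in these data; inactive = the rest, including activity in the opposite direction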; also: value is where the raw curve crosses a fixed level and not half-maximal
# The depositor's hits bear a star; i = inactive; nt = not tested or not shown; [ ] = remark or other dose.
SMILES,PglD inh,PvdQ inh,dFosB act,SIRT5 block,CDK5 inh,FGF22 binding-1,FGF22 binding-2,SYPRO no-protein,others
CO[C@@H](C(=O)N(C)C[C@@H]1OCc2ccccc2-c2ccccc2C(=O)N([C@H](C)CO)C[C@H]1C)c1ccccc1,-1,nt,nt,1,nt,0,nt,nt,
O=C(C[C@H]1CC[C@H]2[C@@H](COC[C@@H](O)CN2S(=O)(=O)c2cccc(F)c2)O1)Nc1ccc(-c2ccccc2)cc1,2,nt,nt,-4,nt,3.3*,0.062,i,
C[C@@H]1CN([C@@H](C)CO)C(=O)c2cccc(N(C)C)c2O[C@H]1CN(C)Cc1ccc(C(=O)O)cc1,1,nt,nt,-4,nt,2.7*,0.16[42 µM],i,
COc1cc2oc(-c3ccc(O)cc3)cc(=O)c2c(O)c1OC,-7,-12,8,nt,8,10*,-0.085,i,
C[C@@H]1CCCCO[C@@H](CN(C)Cc2ccccc2)[C@@H](C)CN([C@@H](C)CO)C(=O)c2cc(NC(=O)CCC(F)(F)F)ccc2O1,-2,nt,nt,8,nt,0,nt,nt,
CCOC(=O)c1c(C)oc2cc(Br)c(O)c(Br)c12,1,4,-12,nt,0,1.4*,0.025,i,
C[C@@H]1CCCCO[C@H](CN(C)S(C)(=O)=O)[C@H](C)CN([C@@H](C)CO)C(=O)c2cc(NC(=O)Nc3ccccc3)ccc2O1,-2,nt,nt,1,nt,0,nt,nt,
CO[C@H]1CN(C)C(=O)c2ccc(NS(=O)(=O)c3ccccc3C)cc2OC[C@@H](C)N(C)C[C@@H]1C,-1,nt,nt,-3,nt,0,nt,nt,
CC(C)(C)NC(=O)CN(C(=O)CNS(=O)(=O)c1ccc(Cl)cc1)c1ccc2c(c1)OCCO2,3,9,-5,-1,0,40*,0.1,i,
N/C(=N\OCC(=O)Nc1ccc(F)c(Cl)c1)c1ccccc1,0,13,-5,-5,1,1.6*,0.33,i,
CCCC(=O)Nc1ccc(C(=O)Nc2ccc([N+](=O)[O-])cc2OC)cc1,nt,6,-5,6,1,1.4*,-0.17,i,
Cc1ccc(-c2nnc3n2CCCCC3)cc1,3,-17,1,nt,0,nt,nt,nt,
Cc1ccn(-c2ccc(NC(=O)c3cccs3)cc2)n1,2,-11,-2,-5,3,1.8*,0.088,i,FGF22 TSA=0
O=C(NCC[C@H]1CC[C@H](NS(=O)(=O)c2ccccc2F)[C@H](CO)O1)c1ccc(F)cc1,2,nt,nt,10,nt,0,nt,nt,
CO[C@H]1CN(C)C(=O)c2cc(NC(=O)c3cccc(F)c3)ccc2OC[C@H](C)NC[C@@H]1C,-1,nt,nt,-6,nt,2.0*,0.095,i,
COc1ccc(CNC(=O)C[C@@H]2C[C@@H]3c4cc(NC(=O)C5CCC5)ccc4O[C@@H]3[C@H](CO)O2)cc1,8,nt,nt,1,nt,0,nt,nt,
O=C(O)C1CCN(S(=O)(=O)Cc2ccccc2)CC1,-4,9,1,1,-1,12*,0.18,i,
C[C@@H]1CN([C@@H](C)CO)C(=O)Cc2cc(NS(=O)(=O)c3ccccc3)ccc2O[C@@H]1CN(C)S(=O)(=O)c1cn(C)cn1,0,nt,nt,0,nt,0,nt,nt,
C[C@H]1CN([C@@H](C)CO)C(=O)Cc2cc(NS(=O)(=O)c3cn(C)cn3)ccc2O[C@H]1CN(C)S(=O)(=O)c1cccs1,3,nt,nt,-4,nt,0,nt,nt,
COCC#Cc1cnc2c(c1)C(=O)N([C@H](C)CO)C[C@H](C)[C@H](CN(C)C(=O)c1cnccn1)O2,-8,nt,nt,5,nt,3.2*,0.075,i,
COc1ccc(-c2nc3cc(C)ccn3c2NCC2CCCO2)cc1OC (configuration not stated),-3,-3,-1,nt,-1,nt,nt,nt,
O=C(N/N=C/c1c[nH]c2ccccc12)c1cccc(O)c1,-3,-13,0,1,0,2.1*,0.52,i,FGF22 TSA=1
C[C@@H]1CN([C@@H](C)CO)C(=O)c2cc(NC(=O)CCC(F)(F)F)ccc2O[C@H]1CN(C)Cc1ccc(-c2ccccc2)cc1,1,nt,nt,3,nt,0,nt,nt,
Cc1nnc(NC(=O)CC(NC(=O)C(F)(F)F)c2ccccc2)s1 (configuration not stated),nt,-11,0,-2,-4,0,nt,nt,
O=C(NCC[C@@H]1CC[C@H](NC(=O)c2cnccn2)[C@H](CO)O1)Nc1ccc(F)cc1,0,nt,nt,12,nt,9.1*,0.19[42 µM],i,
SMILES,PglD inh,PvdQ inh,dFosB act,SIRT5 block,CDK5 inh,FGF22 binding-1,FGF22 binding-2,SYPRO no-protein,others
COc1ccc(CN(C)C[C@H]2OCCCC[C@@H](C)Oc3ccc(NS(=O)(=O)c4c(C)noc4C)cc3C(=O)N([C@@H](C)CO)C[C@H]2C)cc1,1,nt,nt,-1,nt,0,nt,nt,
Nc1nc(Nc2cccc(F)c2)nc(N2CCOCC2)c1[N+](=O)[O-],2,7,5,3,5,0,nt,nt,
OCCN1CCN(c2nc(NCc3ccco3)c3ccccc3n2)CC1,nt,4,7,nt,-2,nt,nt,nt,
COc1ccc(NC(=O)N2C[C@@H](O)COC[C@H]3O[C@@H](CC(=O)NCc4ccccc4OC)CC[C@@H]32)cc1,2,nt,nt,-2,nt,0,nt,nt,
CC(=O)c1ccc(OCCCC(=O)Nc2ccc(S(=O)(=O)N3CCOCC3)cc2)cc1,nt,-9,-8,-3,1,1.9*,-0.23,i,
Cc1ccc(S(=O)(=O)Nc2ccc3c(c2)CC(=O)N([C@@H](C)CO)C[C@H](C)[C@@H](CN(C)S(C)(=O)=O)O3)cc1,9,nt,nt,3,nt,2.2*,0.029,i,
CCOC(=O)[C@]12CCCC=C1N(Cc1ccccc1)C(=O)[C@H](CC(=O)NCC1CCCCC1)C2,nt,nt,nt,3,nt,2.2*,-0.08,i,
O=C(N/N=C/c1ccsc1)c1c[nH]c2ccccc12,0,-9,-7,2,3,3.7*,-0.063,i,
C[C@@H]1CN([C@H](C)CO)S(=O)(=O)c2ccc(C#CC3CC3)cc2O[C@H]1CN(C)C(=O)c1ccncc1,8,nt,nt,7,nt,1.4*,0.024,i,
COc1ccc(CCC(C)NC(=O)Cc2ccc(OC)c(OC)c2)c(OC)c1 (configuration not stated),-4,5,3,-7,0,29*,0.073,i,
CCCCNC(=O)C1(C)CCCCN1C(=O)c1c(F)ccc(C)c1F (configuration not stated),0,nt,nt,1,nt,1.7*,0.19,i,
COC(=O)C[C@H]1C=C[C@@H](NC(=O)c2ccccc2)[C@@H](CO)O1,0,nt,nt,4,nt,0,nt,nt,
C[C@H](O)C#Cc1ccc2c(c1)O[C@H](CN(C)C(=O)Cc1ccccn1)[C@@H](C)CN([C@H](C)CO)S2(=O)=O,-1,nt,nt,-1,nt,1.4*,-0.082,i,
Cc1ccc(S(=O)(=O)N(C)C[C@H]2Oc3ccc(NC(=O)CCN4CCOCC4)cc3CC(=O)N([C@@H](C)CO)C[C@@H]2C)cc1,16,nt,nt,1,nt,0,nt,nt,

# Compound activity (PubChem)
